High-throughput results deposited in PubChem BioAssay by National Center for Advancing Translational Sciences (NCATS).
Only some compounds are listed: those with a hit (about 7.3% of all), similar ones and a draw of the others.
NPC1 prom act – activates the NPC1 promoter; Huh7 NPC1 promoter luciferase reporter, 24 h; Potency, µM (top dose mostly 9.22 µM), most hits filed as activators; hit rate 2.4% among 320,000; also: nearly all actives have a fitted effect of over 60% in size
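Luminescence read-out of NPC1 promoter-driven luciferase in stably transfected Huh7 cells; compounds delivered in DMSO and left 24 h at 37C, 5% CO2, qHTS titration format.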
KinaseGlo FLuc – Kinase-Glo luciferase inhibition (counter-screen) | Potency, µM (titrated, usually from 38.3 µM), usual class: inhibitors | hit rate 0.28% among 200,000 | AID 1379 | Q27757 | Kinase-Glo luciferase, ATP luminescence, 8 min; also: nearly all actives have a fitted effect of over 60% in size
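Inhibition of Kinase-Glo luciferase light generation was assessed at 10 uM ATP in pH 7.2 imidazole buffer, with luminescence measured after eight minutes at ambient temperature.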
Rab9 prom act – Rab9 promoter activation | Potency, µM (series often up to 9.22 µM), usual class: activators | Huh7 Rab9 promoter-luciferase reporter, luminescence, 24 h | AID 485297 | hit rate 2.8% among 320,000; also: nearly all actives have a fitted effect of over 60% in size
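Luciferase signal after 10 min detection reagent at ambient indicates Rab9 promoter upregulation; stably transfected Huh7 cells were treated 24 h with compound in DMSO at 37 °C, 5% CO2.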
FLuc counter – counter-screen for miR-21 project: firefly luciferase inhibitors or activators; purified FLuc, Km substrates, luminescence inhibition; AID 588342; hit rate 6.9% among 360,000; P08659; Potency, µM (series often up to 57.5 µM), hits mostly inhibitors; also: nearly all actives have a fitted effect of over 55% in size
Target sequence (P08659 whole entry, looked up): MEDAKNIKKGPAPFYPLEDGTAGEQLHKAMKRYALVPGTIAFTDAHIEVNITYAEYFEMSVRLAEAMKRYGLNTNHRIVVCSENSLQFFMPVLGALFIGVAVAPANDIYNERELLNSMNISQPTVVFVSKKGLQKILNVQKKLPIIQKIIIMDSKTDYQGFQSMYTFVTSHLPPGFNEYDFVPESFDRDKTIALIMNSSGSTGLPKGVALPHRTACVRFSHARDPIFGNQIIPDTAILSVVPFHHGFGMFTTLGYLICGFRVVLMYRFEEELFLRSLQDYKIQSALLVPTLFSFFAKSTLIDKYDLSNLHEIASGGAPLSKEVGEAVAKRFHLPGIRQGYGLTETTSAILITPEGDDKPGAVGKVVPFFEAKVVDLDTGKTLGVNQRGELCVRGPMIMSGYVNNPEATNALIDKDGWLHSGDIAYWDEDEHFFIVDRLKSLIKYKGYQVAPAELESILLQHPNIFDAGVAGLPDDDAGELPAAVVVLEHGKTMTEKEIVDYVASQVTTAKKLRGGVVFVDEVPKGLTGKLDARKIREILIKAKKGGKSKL
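Purified P. pyralis luciferase, 10 nM final, with Km-level 10 uM D-luciferin and 10 uM ATP in 50 mM Tris acetate pH 7.5, 10 mM Mg acetate, 0.01% Tween-20, 0.05% BSA; 6-point qHTS titration about 60 µM downward; luminescence read.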
SMN2 splice up – increases expression of the SMN2 splice variant; hit rate 2.8% among 210,000; HEK293 SMN2-luciferase splicing reporter, luminescence, 30-36 h; AID 1458; Potency, µM (top dose mostly 46.1 µM), most hits filed as activators; also: nearly all actives have a fitted effect of over 55% in size
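HEK293 cells carry an SMN2 […]–luciferase reporter in which exon 7 inclusion puts luciferase in frame. Cells were plated 10-12 h before compound addition, then incubated 30-36 h at 37C. ONE-Glo luminescence was read; sodium butyrate at 4.5 mM final served as control.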
Numbers stand for hits; – = inactive; ? = inconclusive; · = not tested or not shown; [ ] = dose if it differs, or a comment. Calls follow the shape of the dose curve; as a rule, active = well fitted curve in the direction sought with a large enough effect; inconclusive = small, poorly fitted or top-dose-only effect, or another doubt; inactive = no such curve, though single readings can be large; an effect the other way counts as inactive or inconclusive.

SMILES	NPC1 prom act	KinaseGlo FLuc	Rab9 prom act	FLuc counter	SMN2 splice up
Cc1c(CC(=O)O)c(=O)oc2cc3oc4c(c3cc12)CCCC4	–	·	–	27µM	·
O=C(Nc1ccc(N2CCOCC2)cc1)c1cc2ccccc2o1	3.5µM	–	1.8µM	5.4µM	2.8µM
COc1ccc2nc(NC(=O)c3ccc(F)cc3)sc2c1	2.5µM	·	1.4µM	0.85µM	·
O=C(N/N=C/c1cccnc1)C(O)c1ccccc1 (stereo not drawn)	–	–	–	–	–
CC(=O)N1CCc2cc(CNS(=O)(=O)c3ccccc3C(F)(F)F)ccc21	·	·	·	–	·
CSc1nsc(SCC(=O)Nc2ccc(C(C)=O)cc2)n1	–	–	–	21µM	13µM
CN(C)c1ccc(CNC(=O)C2CCN(c3nnc(-n4cccc4)s3)CC2)cc1	·	·	·	–	·
O=C(O)c1ccc(N2C(=O)/C(=C/C=C/c3ccccc3)SC2=S)cc1	–	–	–	?	–
COc1ccccc1NC(=O)Nc1c(C)nn(C)c1C	–	–	–	–	–
O=C(c1c(Cl)cccc1Cl)N1CCN(c2ccccn2)CC1	–	–	–	–	?
COCC(C)NC(=O)c1cnn2c(C(F)F)cc(-c3ccccc3)nc12 (stereo not drawn)	·	·	·	–	–
O=C(c1cc(COc2cccc(C(F)(F)F)c2)on1)N1C[C@H]2CC[C@H]1C2	2.8µM	·	2.2µM	15µM	·
Cc1ccc2nc(-c3cc(NC(=O)c4ccc5c(c4)OCCO5)ccc3Cl)oc2c1	·	·	·	?	–
Cc1c(Cl)ccc2sc(NC(=O)C3CC3)nc12	–	·	–	?	·
CCOc1ccc(-n2c(SCC(=O)c3ccccc3)nc3c([nH]c4ccccc43)c2=O)cc1	·	·	·	–	·
COc1ccc2nc(NC(=O)Nc3ccccc3OC)sc2c1	?	·	0.63µM	0.95µM	·
Cc1oc2cc3oc(=O)c(CC(=O)O)c(C)c3cc2c1-c1ccccc1	–	·	–	–	·
CCOc1ccccc1NC(=O)Cn1c(=O)oc2cc(S(=O)(=O)NCc3ccccc3)ccc21	·	·	·	–	·
Cc1ccc(/C=C/C2=NN(C)C(=O)CC2)cc1	3.5µM	?	0.89µM	6.7µM	11µM
Cc1cccc(NC(=O)c2onc3c2CCCC3)c1C	4.5µM	–	2.8µM	7.6µM	–
CCCCc1ccc(-c2nc(N)n[nH]2)cc1	3.2µM	–	1.6µM	6µM	6.3µM
CC1CCN(c2nc3ccc(C(=O)NCc4ccc(Cl)cc4)cc3s2)CC1	·	·	·	10.7µM	–
Cc1cc(/C=C(\C#N)c2nc3ccccc3[nH]2)c(C)n1C	3.5µM	–	2.2µM	0.95µM	11µM
COc1ccc(-c2cc3ccc(OCC(C)=O)cc3oc2=O)cc1	1.3µM	·	1µM	1.9µM	·
CS(=O)(=O)Nc1ccc(C2=NN(C(=O)c3ccco3)C(c3ccco3)C2)cc1 (stereo not drawn)	–	·	–	?	·
SMILES	NPC1 prom act	KinaseGlo FLuc	Rab9 prom act	FLuc counter	SMN2 splice up
CS(=O)(=O)Nc1ccc(C(=O)NCCSCc2ccccc2)cc1	–	·	–	–	·
Cc1ccc(C)c(C(=O)COC(=O)c2cc(Cl)nc3ccccc23)c1	–	–	–	12µM	–
COc1cc2c(C#N)c(N3CCN(c4ccccc4OC)CC3)nc(N)c2c(N)n1	–	–	–	23.9µM	–
COc1ccc(-c2nc3sc(CCNC(=O)c4ccccc4C)c(C)n3n2)cc1	·	·	·	17µM	·
Cc1cc(N2CCOCC2)ccc1/C=C1\SC(=O)N(C(C)C)C1=O	1.4µM	–	1.4µM	3.8µM	–
c1ccc2sc(N3CCN(Cc4ccc5c(c4)OCO5)CC3)nc2c1	·	–	·	·	–
Cc1ccc(OCCn2c(=O)sc3ccccc32)cc1	3.55µM	–	?	6.75µM	12.6µM
CCc1ccc(CNc2ccc3c(c2)ncn3CC)cc1	2.5µM	·	2.5µM	11µM	·
Cc1ccc2nc(NC(=O)CCNS(=O)(=O)c3ccc(Br)s3)sc2c1	–	–	–	19µM	–
CCOCCCn1c(SCC(=O)Nc2ccc(C(C)C)cc2)nc2c(sc3ccccc32)c1=O	·	·	·	–	·
CN(C)c1nc(-c2ccc([N+](=O)[O-])cc2)cs1	–	–	?	12µM	–
COc1ccc(NC(=O)Nc2ccc(OC)cc2)cc1	2.8µM	–	2.2µM	–	?
O=C1c2ccccc2C(=O)N1CCOc1ccccc1Br	–	·	?	24µM	·
CC(=O)N(c1ccccc1)c1nnc(-c2cnc(C)cn2)s1	1.6µM	–	3.2µM	?	·
CCc1ccccc1NC(=O)c1cccc(NC(=O)/C=C/c2ccco2)c1	–	–	?	3.01µM	–
O=C(NCCc1ccccc1)c1cnc2ccccc2n1	3.55µM	·	1.41µM	8.49µM	·
Cc1nc(-c2ccc(Cl)cc2)sc1CCNC(=O)C(=O)Nc1ccc2c(c1)OCCO2	·	·	·	–	·
Cc1cc(C(=O)Nc2nnc(C3CCCCC3)s2)no1	·	–	·	?	–
Cc1cc(NC(=O)c2cc(-c3cccc(Cl)c3)on2)no1	–	–	–	–	–
COc1ccc(-c2noc(-c3cc4ccccc4oc3=O)n2)cc1	–	–	–	–	–
CSc1cccc(NC(=O)c2cccc3cccnc23)c1	?	·	–	6.75µM	·
Cn1c(C(=O)N2CCc3ccccc3C2)cc2oc3ccccc3c21	–	–	?	11µM	22µM
Cc1ccccc1NC(=O)c1cnc2ccccn2c1=O	?	?	0.79µM	0.76µM	?
COc1ccc(-c2cc(C(=O)NC(C)c3ccccc3)c3cc(C(C)C)ccc3n2)cc1 (stereo not drawn)	·	·	·	–	·
Cc1ccsc1CN(C)C(=O)C1CCC(=O)N(CCc2cccc(F)c2)C1 (stereo not drawn)	?	·	–	15µM	·
SMILES	NPC1 prom act	KinaseGlo FLuc	Rab9 prom act	FLuc counter	SMN2 splice up
COC(=O)C(Cc1ccc(O)cc1)NC(=O)CCc1ccco1 (stereo not drawn)	–	·	–	–	·
O=C1C(c2ccc(C(F)(F)F)cc2)=C(Nc2ccc(Cl)cc2)c2ccccc21	·	·	·	–	–
CCN1CCN(c2csc3ccc(Cl)cc3c2=O)CC1	·	·	·	15µM	·
Cc1ccc(S(=O)(=O)Nc2ccc(O)c(C(=O)O)c2)c(C)c1	·	–	·	·	·
CCOc1ccc2nc(NC(=O)c3cnc(C)cn3)sc2c1	–	–	–	6.01µM	–
Cc1ccccc1SCC(=O)NNC(=O)c1ccncc1	–	·	–	–	·
O=C(NN1CCOCC1)c1cc(-c2cccs2)nc2ccccc12	–	–	–	–	–
O=C1c2ccccc2C(=O)N1CC(O)COc1ccccc1Cl (stereo not drawn)	–	·	?	11µM	·
CNc1sc(C(=O)c2cccs2)c(N)c1-c1nc2ccccc2s1	3.98µM	–	2.82µM	2.69µM	5.01µM
COc1ccc(OCC(=O)Nc2ccc(-c3nc4cc(C)cc(C)c4o3)cc2)cc1	·	·	·	–	?
O=C(Nc1nc(=O)[nH]s1)c1ccccc1	–	–	–	–	–
CCOC(=O)c1cc(NC(=O)c2ccc(C)cc2)c(=O)n2c1oc1ccc(Cl)cc12	·	·	·	–	–
COC(=O)c1cccc(NC(=O)Nc2ccc(Cl)c(Cl)c2)c1	?	–	3.5µM	15µM	–
O=C(N/N=C1\CCCc2ccccc21)c1ccccc1Cl	?	–	?	?	?
